Results taken from PubChem BioAssay (Tox21).
Inconclusive results are not listed. A call without a number means that no potency is given here. Activity calls are given as the source filed them. Unless noted, the call rests on the fitted dose curve; in most records, active means well fitted curve in the direction sought with a large enough effect in the repeat runs; inconclusive means weak or mixed curves; inactive means no such curve, though single readings can be large; an effect the other way counts as inactive or inconclusive.

System: not listed separately
Assay: qHTS assay to identify small molecule agonists of the estrogen receptor beta (ER-beta) signaling pathway - cell viability counter screen (AID 1259380); further: nearly all actives have a fitted effect of over 30% in size; further: potency means the concentration at half of the fitted maximal effect
Details: ER-beta-bla HEK293T viability, CellTiter-Glo luminescence, 16 h; series mostly up to 92.4 µM
Outline: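 ER-beta-UAS-bla HEK293T cells in medium with 2% charcoal-stripped FBS were preincubated 6 hr at 37C, dosed with compound in DMSO for 16 hr, then after the bla read, CellTiter-Glo was added for 30 min at room temperature; luminescence recorded.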

Q: With CC/C=C(\C)C=O as the molecule, how does the Potency read?
A: The Potency was “inactive”.

Q: For O=C(O)CN(CCCN(CC(=O)O)CC(=O)O)CC(=O)O, which activity change, negative = cytotoxicity is on record?
A: The activity change, negative = cytotoxicity was -20.5% [at 19 µM] (inactive).

Q: With CSc1ccc(O)cc1C as the molecule, how does the Potency read?
A: Its Potency is 61.1 µM (active).

Q: Which Potency does the source give for O=C(NCc1ncc(C(F)(F)F)cc1Cl)c1c(Cl)cccc1Cl here?
A: The Potency was 43.3 µM (active).

Q: With O=c1cc[nH]cc1 as the molecule, how does the Potency read?
A: Its Potency is “inactive”.

Q: Which Potency does the source give for CN1CCN(CCCN2c3ccccc3Sc3ccc(Cl)cc32)CC1 here?
A: Its Potency is 21.1 µM (active).

Q: Which Potency does the source give for CCOc1nc(F)cc2nc(S(=O)(=O)Nc3c(Cl)cccc3C(=O)OC)nn12 here?
A: The Potency was “inactive”.

Q: Which Potency does the source give for Cn1ccnc1 here?
A: The Potency was “inactive”.

Q: With CCCCCCCCCCCCS(=O)(=O)Cl as the molecule, how does the Potency read?
A: Its Potency is 14.6 µM (active).

Q: With CCN(CCC#N)c1ccc(N=Nc2ccc([N+](=O)[O-])cc2)cc1 as the molecule, how does the Potency read?
A: Its Potency is “inactive”.

Q: With CC(C)C(=O)C(C)C as the molecule, how does the Potency read?
A: Its Potency is “inactive”.

Q: Which Potency does the source give for CCN(CC)c1ccc2c(c1)Oc1cc(N(CC)CC)ccc1C21OC(=O)c2ccccc21 here?
A: The Potency was 10.6 µM (active).

Q: Which Potency does the source give for Cc1cc(Br)ccc1NC(=O)CCl here?
A: Its Potency is 30.6 µM (active).

Q: For N#Cc1nc(Cl)c(Cl)c(Cl)c1Cl, which Potency is on record?
A: The Potency was 15.4 µM (active).

Q: For [Cl][Eu]([Cl])[Cl], which Potency is on record?
A: The Potency was “inactive”.

Q: With COc1cc(/C=C/C(=O)CC(=O)/C=C/c2ccc(O)c(OC)c2)ccc1O as the molecule, how does the Potency read?
A: Its Potency is 69 µM (active).

Q: For N#CCCOCCC#N, which Potency is on record?
A: The Potency was “inactive”.

Q: For Oc1cccc2c(O)cccc12, which Potency is on record?
A: Its Potency is 61.1 µM (active).

Q: With Nc1ccc(F)c([N+](=O)[O-])c1 as the molecule, how does the Potency read?
A: Its Potency is “inactive”.

Q: Which Potency does the source give for CC(=O)CC(N)=O here?
A: Its Potency is “inactive”.

Q: For Oc1ccc(C2(c3ccc(O)c(C4CCCCC4)c3)CCCCC2)cc1C1CCCCC1, which Potency is on record?
A: The Potency was 19.3 µM (active).

Q: With CCSCC as the molecule, how does the Potency read?
A: The Potency was “inactive”.

Q: For C=CC(=O)OCCOC1C2CCC1C1CC=CC12 (stereo unspecified), which activity change, negative = cytotoxicity is on record?
A: The activity change, negative = cytotoxicity was -0.168% [at 19 µM] (inactive).

Q: Which Potency does the source give for CC(C=O)c1ccccc1 (stereo unspecified) here?
A: Its Potency is “inactive”.

Q: For CCCC(C)C=O (stereo unspecified), which Potency is on record?
A: The Potency was “inactive”.

Q: Which Potency does the source give for C=CC(=O)O[C@H]1C[C@@H]2CC[C@@]1(C)C2(C)C here?
A: Its Potency is “inactive”.

Q: With O=C1OC(=O)c2cc(-c3ccc4c(c3)C(=O)OC4=O)ccc21 as the molecule, how does the Potency read?
A: Its Potency is “inactive”.

Q: For CCCCCCCCCCCCCCCCCCNC(=O)OC1CCN(C(=O)OC[C@H](COC(=O)N(Cc2cccc[n+]2CC)C(=O)c2ccccc2OC)OC)CC1, which Potency is on record?
A: The Potency was 26.6 µM (active).

Q: With C=C[Si](C)(C)Cl as the molecule, how does the activity change, negative = cytotoxicity read?
A: Its activity change, negative = cytotoxicity is 0.271% [at 8.39 µM] (inactive).

Q: For CCC(C)(C)c1ccc(CC(C)CN2C[C@@H](C)O[C@@H](C)C2)cc1 (stereo partly specified), which Potency is on record?
A: Its Potency is 26.6 µM (active).

Q: Which Potency does the source give for CN1CCN(c2ccccc2/C=C2\SCCN(c3ccc(Cl)c(Cl)c3)C2=O)CC1 here?
A: Its Potency is 30.6 µM (active).

Q: With Cc1ccc2nc(-c3ccc(N)cc3)sc2c1S(=O)(=O)O as the molecule, how does the Potency read?
A: Its Potency is “inactive”.

Q: With O=[N+]([O-])c1ccc(CO)cc1 as the molecule, how does the Potency read?
A: The Potency was “inactive”.

Q: Which Potency does the source give for NC(=O)c1ccccc1Cl here?
A: The Potency was “inactive”.

Q: With CC(CC(C)(C)C)CC(C)(C)CC(C)(C)C (stereo unspecified) as the molecule, how does the Potency read?
A: Its Potency is “inactive”.

Q: For O=C(O)C[C@H](O)C[C@H](O)/C=C/c1c(C2CC2)nc2ccccc2c1-c1ccc(F)cc1, which Potency is on record?
A: Its Potency is 3.26 µM (active).

Q: With C=Cc1ccncc1 as the molecule, how does the Potency read?
A: Its Potency is “inactive”.

Q: Which Potency does the source give for CCN(CC)c1ccc(N=Nc2ccccc2)cc1 here?
A: Its Potency is 17.2 µM (active).

Target: Androgen receptor (Homo sapiens) (UniProt P10275)
Assay: qHTS assay to identify small molecule agonists of the androgen receptor (AR) signaling pathway in the presence of an antagonist (AID 1259381; calls by dose curve; further: nearly all actives have a fitted effect of over 15% in size)
Details: MDA-kb2 MMTV-luciferase, AR agonist + nilutamide, 16 h; series mostly up to 92.4 µM
Outline: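 MDA-kb2 human breast carcinoma cells carrying an MMTV-luciferase reporter (AR- and GR-responsive) were treated with compounds at 15 concentrations plus 3.0uM final nilutamide for 16hr at 37C without CO2; luminescence was read after ONE-Glo addition.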

Sequence of Androgen receptor (Homo sapiens) (P10275 whole entry, looked up): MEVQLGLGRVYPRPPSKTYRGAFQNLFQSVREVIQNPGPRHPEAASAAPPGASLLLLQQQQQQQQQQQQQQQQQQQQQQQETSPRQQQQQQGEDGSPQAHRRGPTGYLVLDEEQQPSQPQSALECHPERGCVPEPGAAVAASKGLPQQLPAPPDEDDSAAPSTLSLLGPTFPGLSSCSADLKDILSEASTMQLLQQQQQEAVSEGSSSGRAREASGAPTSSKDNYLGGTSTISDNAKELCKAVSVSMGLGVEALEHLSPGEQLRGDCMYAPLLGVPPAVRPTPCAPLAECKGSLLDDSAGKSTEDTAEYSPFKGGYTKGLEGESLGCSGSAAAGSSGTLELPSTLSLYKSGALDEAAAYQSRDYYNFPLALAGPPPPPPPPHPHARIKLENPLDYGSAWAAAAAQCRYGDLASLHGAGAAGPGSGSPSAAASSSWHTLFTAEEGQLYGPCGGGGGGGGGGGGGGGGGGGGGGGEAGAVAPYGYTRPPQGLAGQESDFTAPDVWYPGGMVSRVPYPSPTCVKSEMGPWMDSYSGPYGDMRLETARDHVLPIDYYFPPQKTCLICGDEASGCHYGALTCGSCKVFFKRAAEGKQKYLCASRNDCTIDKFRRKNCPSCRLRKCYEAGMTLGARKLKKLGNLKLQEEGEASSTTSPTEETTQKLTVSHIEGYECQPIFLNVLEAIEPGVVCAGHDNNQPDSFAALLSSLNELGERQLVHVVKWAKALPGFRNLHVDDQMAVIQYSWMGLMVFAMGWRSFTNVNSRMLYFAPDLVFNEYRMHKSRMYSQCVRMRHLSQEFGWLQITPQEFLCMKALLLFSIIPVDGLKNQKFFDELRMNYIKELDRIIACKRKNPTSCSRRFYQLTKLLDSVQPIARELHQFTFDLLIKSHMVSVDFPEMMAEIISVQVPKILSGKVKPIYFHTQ

Q: With O=C(O)CN(CCCN(CC(=O)O)CC(=O)O)CC(=O)O as the molecule, how does the activation read?
A: The activation was 1.23% [at 19 µM] (inactive).

Q: For CSc1ccc(O)cc1C, which Potency is on record?
A: The Potency was “inactive”.

Q: With O=C(NCc1ncc(C(F)(F)F)cc1Cl)c1c(Cl)cccc1Cl as the molecule, how does the Potency read?
A: Its Potency is “inactive”.

Q: For O=c1cc[nH]cc1, which Potency is on record?
A: Its Potency is “inactive”.

Q: Which Potency does the source give for CCOc1nc(F)cc2nc(S(=O)(=O)Nc3c(Cl)cccc3C(=O)OC)nn12 here?
A: Its Potency is “inactive”.

Q: For CCCCCCCCCCCCS(=O)(=O)Cl, which activation is on record?
A: Its activation is 1.48% [at 19 µM] (inactive).

Q: Which Potency does the source give for CCN(CCC#N)c1ccc(N=Nc2ccc([N+](=O)[O-])cc2)cc1 here?
A: Its Potency is “inactive”.

Q: With CC(C)C(=O)C(C)C as the molecule, how does the Potency read?
A: The Potency was “inactive”.

Q: With CCN(CC)c1ccc2c(c1)Oc1cc(N(CC)CC)ccc1C21OC(=O)c2ccccc21 as the molecule, how does the Potency read?
A: Its Potency is “inactive”.

Q: With N#Cc1nc(Cl)c(Cl)c(Cl)c1Cl as the molecule, how does the Potency read?
A: Its Potency is “inactive”.

Q: Which Potency does the source give for COc1cc(/C=C/C(=O)CC(=O)/C=C/c2ccc(O)c(OC)c2)ccc1O here?
A: Its Potency is “inactive”.

Q: For N#CCCOCCC#N, which Potency is on record?
A: Its Potency is “inactive”.

Q: Which activation does the source give for C=CC(=O)OCCOC1C2CCC1C1CC=CC12 (stereo unspecified) here?
A: Its activation is 0.68% [at 19 µM] (inactive).

Q: Which Potency does the source give for CC(C=O)c1ccccc1 (stereo unspecified) here?
A: The Potency was “inactive”.

Q: With CCCCCCCCCCCCCCCCCCNC(=O)OC1CCN(C(=O)OC[C@H](COC(=O)N(Cc2cccc[n+]2CC)C(=O)c2ccccc2OC)OC)CC1 as the molecule, how does the Potency read?
A: Its Potency is “inactive”.

Q: Which Potency does the source give for O=[N+]([O-])c1ccc(CO)cc1 here?
A: Its Potency is “inactive”.

Q: Which Potency does the source give for CC(CC(C)(C)C)CC(C)(C)CC(C)(C)C (stereo unspecified) here?
A: Its Potency is “inactive”.

Q: Which activation does the source give for O=C(O)C[C@H](O)C[C@H](O)/C=C/c1c(C2CC2)nc2ccccc2c1-c1ccc(F)cc1 here?
A: Its activation is -0.267% [at 19 µM] (inactive).

Q: For C=Cc1ccncc1, which Potency is on record?
A: The Potency was “inactive”.

System: not listed separately
Assay: qHTS assay to identify small molecule antagonists of the estrogen receptor beta (ER-beta) signaling pathway - cell viability counter screen (AID 1259382); further: nearly all actives have a fitted effect of over 55% in size; further: potency means the concentration at half of the fitted maximal effect;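 on activity change, negative = cytotoxicity: HEK293T cells carrying ER-beta-UAS-bla reporter stimulated with estradiol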
Details: ER-beta-UAS-bla HEK293T viability, CellTiter-Glo luminescence, 16 h; series mostly up to 92.4 µM
Outline: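 ER-beta-UAS-bla HEK293T cells (2,000/well, 2% charcoal-stripped FBS) were pre-incubated 6 hr at 37C, then given compound plus 1nM final 17-beta-estradiol for 16 hr. Viability was read in the same wells by CellTiter-Glo luminescence after 30 min at room temperature.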

Q: With CC/C=C(\C)C=O as the molecule, how does the Potency read?
A: Its Potency is “inactive”.

Q: Which Potency does the source give for CN1CCN(CCCN2c3ccccc3Sc3ccc(Cl)cc32)CC1 here?
A: The Potency was 13.3 µM (active).

Q: With Cn1ccnc1 as the molecule, how does the Potency read?
A: Its Potency is “inactive”.

Q: Which Potency does the source give for Cc1cc(Br)ccc1NC(=O)CCl here?
A: The Potency was 30.6 µM (active).

Q: With [Cl][Eu]([Cl])[Cl] as the molecule, how does the Potency read?
A: Its Potency is “inactive”.

Q: Which Potency does the source give for Oc1cccc2c(O)cccc12 here?
A: The Potency was 61.1 µM (active).

Q: With Nc1ccc(F)c([N+](=O)[O-])c1 as the molecule, how does the Potency read?
A: Its Potency is “inactive”.

Q: Which Potency does the source give for CC(=O)CC(N)=O here?
A: The Potency was “inactive”.

Q: With Oc1ccc(C2(c3ccc(O)c(C4CCCCC4)c3)CCCCC2)cc1C1CCCCC1 as the molecule, how does the Potency read?
A: The Potency was 27.3 µM (active).

Q: Which Potency does the source give for CCSCC here?
A: Its Potency is “inactive”.

Q: Which Potency does the source give for CCCC(C)C=O (stereo unspecified) here?
A: Its Potency is “inactive”.

Q: With C=CC(=O)O[C@H]1C[C@@H]2CC[C@@]1(C)C2(C)C as the molecule, how does the Potency read?
A: Its Potency is “inactive”.

Q: Which Potency does the source give for O=C1OC(=O)c2cc(-c3ccc4c(c3)C(=O)OC4=O)ccc21 here?
A: Its Potency is “inactive”.

Q: Which activity change, negative = cytotoxicity does the source give for C=C[Si](C)(C)Cl here?
A: Its activity change, negative = cytotoxicity is 6.43% [at 8.39 µM] (inactive).

Q: For CCC(C)(C)c1ccc(CC(C)CN2C[C@@H](C)O[C@@H](C)C2)cc1 (stereo partly specified), which Potency is on record?
A: The Potency was “inactive”.

Q: Which Potency does the source give for CN1CCN(c2ccccc2/C=C2\SCCN(c3ccc(Cl)c(Cl)c3)C2=O)CC1 here?
A: The Potency was 61.1 µM (active).

Q: With Cc1ccc2nc(-c3ccc(N)cc3)sc2c1S(=O)(=O)O as the molecule, how does the Potency read?
A: Its Potency is “inactive”.

Q: With NC(=O)c1ccccc1Cl as the molecule, how does the Potency read?
A: Its Potency is “inactive”.

Q: With CCN(CC)c1ccc(N=Nc2ccccc2)cc1 as the molecule, how does the Potency read?
A: The Potency was 30.6 µM (active).
